Values without a mark were called inactive. Calls of active or inactive are those of the source. Rule as the data show it, unless noted: active = inhibition above about 42%; inactive = the rest.
Experiments:
[1] = StAR promoter reporter inhibitors, counter-screen for LRH-1 inverse agonist project, cell-based, luminescence, high throughput (AID 651611; in the data active = inhibition above about 28%); conditions: StAR promoter luciferase reporter counterscreen, at 3.6 µM, active compounds read high
[2] = molecular target: Nuclear receptor subfamily 5 group A member 2 (Homo sapiens) (UniProt O00482); test: LRH-1 (NR5A2) inverse agonists, retest, confirmation, cell-based, luminescence (AID 651613); conditions: cell-based LRH-1 luciferase reporter, inverse agonism; at 3.6 µM; active compounds read high;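 also: HEK293T cells co-transfected with LRH-1 and StAR promoter luciferase reporter; 0% = vehicle wells and 100% = parental cells lacking receptor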
[3] = molecular target: Steroidogenic factor 1 (Homo sapiens) (UniProt Q13285); test: SF1 (NR5A1) inverse agonists, counter-screen for LRH-1 inverse agonist project, cell-based, luminescence, high throughput (AID 651614; in the data active = inhibition above about 44%;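 also: cells cotransfected with StAR promoter reporter and SF1 expression vector; 0% = vehicle on cells with receptor and 100% = vehicle on cells lacking receptor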); conditions: cell-based SF1 luciferase reporter, at 3.6 µM, active compounds read high
[4] = VP16 transactivation reporter inhibitors, counter-screen for LRH-1 inverse agonist project, cell-based, luminescence, high throughput (AID 651615; in the data active = inhibition above about 33%); conditions: Gal4-VP16 luciferase reporter cells, at 3.6 µM, active compounds read high

Sequence of Nuclear receptor subfamily 5 group A member 2 (Homo sapiens) (O00482 whole entry, looked up): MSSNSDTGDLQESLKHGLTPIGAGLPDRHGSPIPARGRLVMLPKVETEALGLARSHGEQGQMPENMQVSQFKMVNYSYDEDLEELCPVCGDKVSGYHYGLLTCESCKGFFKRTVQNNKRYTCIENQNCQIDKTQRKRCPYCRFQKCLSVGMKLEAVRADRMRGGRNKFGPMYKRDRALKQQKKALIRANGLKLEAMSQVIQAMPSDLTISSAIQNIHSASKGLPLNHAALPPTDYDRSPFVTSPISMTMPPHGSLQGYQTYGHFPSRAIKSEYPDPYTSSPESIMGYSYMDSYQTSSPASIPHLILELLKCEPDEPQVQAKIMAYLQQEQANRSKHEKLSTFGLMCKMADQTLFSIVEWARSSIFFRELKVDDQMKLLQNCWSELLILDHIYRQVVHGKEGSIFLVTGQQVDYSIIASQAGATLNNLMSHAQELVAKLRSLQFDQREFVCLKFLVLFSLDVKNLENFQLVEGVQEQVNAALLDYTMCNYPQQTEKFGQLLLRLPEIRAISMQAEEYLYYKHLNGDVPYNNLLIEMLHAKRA
Sequence of Steroidogenic factor 1 (Homo sapiens) (Q13285 whole entry, looked up, the tested form may be a part): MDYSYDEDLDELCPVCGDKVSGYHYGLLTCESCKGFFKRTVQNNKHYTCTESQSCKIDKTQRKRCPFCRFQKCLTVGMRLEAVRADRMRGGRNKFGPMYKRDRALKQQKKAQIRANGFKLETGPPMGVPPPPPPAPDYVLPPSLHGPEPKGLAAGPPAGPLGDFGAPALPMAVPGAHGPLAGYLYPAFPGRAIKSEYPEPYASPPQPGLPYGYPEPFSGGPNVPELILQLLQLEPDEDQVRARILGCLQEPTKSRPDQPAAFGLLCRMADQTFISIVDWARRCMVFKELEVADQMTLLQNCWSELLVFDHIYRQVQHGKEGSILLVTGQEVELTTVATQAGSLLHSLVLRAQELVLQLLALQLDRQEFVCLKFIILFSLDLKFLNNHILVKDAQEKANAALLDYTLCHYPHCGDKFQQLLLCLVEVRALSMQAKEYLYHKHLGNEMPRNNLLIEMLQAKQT

C/C(=N\Nc1cc(C(F)(F)F)ccc1Cl)c1ccncc1
inhibition [1]: 2.53%
inhibition [2]: 40%
inhibition [3]: 47.6% (active)
inhibition [4]: 3.73%

C/C(=N\NC(N)=S)c1ccc(-n2ccnc2)cc1
inhibition [1]: 10.1%
inhibition [2]: 60.5% (active)
inhibition [3]: 53.4% (active)
inhibition [4]: -13.1%

Cc1c(NC(=S)NC(=O)c2ccc(Cl)cc2)c(=O)n(-c2ccccc2)n1C
inhibition [1]: 11.3%
inhibition [2]: 51.5% (active)
inhibition [3]: 33.4%
inhibition [4]: -1.07%

OCC1OC(n2cnc3c(/C=C(\O)c4ccccc4)ncnc32)C(O)C1O (stereo not drawn)
inhibition [1]: -32.8%
inhibition [2]: -13.9%
inhibition [3]: -0.35%
inhibition [4]: -27.3%

COc1ccc(/C=C2/C(=O)OCc3cc(OC)c(OC)cc32)cc1
inhibition [1]: 36.9% (active)
inhibition [2]: 56.4% (active)
inhibition [3]: 57.9% (active)
inhibition [4]: 23.4%

CCN(CC)c1ccc(NC(=O)CSc2nnc(N)s2)cc1C
inhibition [1]: -2.14%
inhibition [2]: 57.1% (active)
inhibition [3]: 51.4% (active)
inhibition [4]: -4.26%

CC(C(=O)N1CCCc2c1c(=O)oc1ccc(O)cc21)N1CCc2ccccc2C1 (stereo not drawn)
inhibition [1]: 3.35%
inhibition [2]: 48.5% (active)
inhibition [3]: 32.4%
inhibition [4]: -3.51%

CCOc1ccc(CCNC(=O)COC(=O)c2cccc(S(=O)(=O)N3CCCC3)c2)cc1OCC
inhibition [1]: -4.16%
inhibition [2]: 58.6% (active)
inhibition [3]: 54.1% (active)
inhibition [4]: 9.86%

COc1ccc2sc(-c3ccc(N(C)C)cc3)c(C#CCCO)c2c1
inhibition [1]: 3.58%
inhibition [2]: 21.3%
inhibition [3]: 53.7% (active)
inhibition [4]: -4.7%

CC(=NNC(=S)N1CCN(c2ccccn2)CC1)c1nccs1
inhibition [1]: 82.9% (active)
inhibition [2]: 91.2% (active)
inhibition [3]: 79.4% (active)
inhibition [4]: 44.3% (active)

Cn1nc(C(C)(C)C)cc1C(=O)NCc1ccc2c(c1)OCO2
inhibition [1]: 14.8%
inhibition [2]: 59.8% (active)
inhibition [3]: 58.3% (active)
inhibition [4]: 50.6% (active)

Cc1ccc(C)c(NC(=O)CSc2nc3c(oc4ccccc43)c(=O)n2-c2ccccc2)c1
inhibition [1]: 10.6%
inhibition [2]: 50.3% (active)
inhibition [3]: 46.7% (active)
inhibition [4]: -9.48%

N=c1sccn1CC(=O)Nc1ccc(S(N)(=O)=O)cc1
inhibition [1]: 17.1%
inhibition [2]: 54.1% (active)
inhibition [3]: 50.5% (active)
inhibition [4]: -2.17%

CC(=O)Nc1ccc(NC(=O)CSc2ccc(-c3ccc(-n4ccnc4)cc3)nn2)cc1
inhibition [1]: 9.71%
inhibition [2]: 52% (active)
inhibition [3]: 53% (active)
inhibition [4]: -5.42%

COc1cc2nc(/C=C/c3cc(OC)c(OC)c(OC)c3)sc2cc1SC
inhibition [1]: 35.7% (active)
inhibition [2]: 45.1% (active)
inhibition [3]: 58.6% (active)
inhibition [4]: -2.8%

COc1cc2oc(-c3ccc(O)cc3)cc(=O)c2c(O)c1OC
inhibition [1]: 7%
inhibition [2]: 35.9%
inhibition [3]: 32.8%
inhibition [4]: -45.5%

COc1cccc(C2c3cc4c(cc3OC(N3CCCC3)C2C)OCO4)c1O (stereo not drawn)
inhibition [1]: 55% (active)
inhibition [2]: 64% (active)
inhibition [3]: 73.2% (active)
inhibition [4]: 21.9%

O=C(c1ccccc1Br)N1CCN(c2ccc([N+](=O)[O-])c(N3CCOCC3)c2)CC1
inhibition [1]: 8.23%
inhibition [2]: 42% (active)
inhibition [3]: 38.9%
inhibition [4]: -4.88%

Cc1sc(NC(=O)C(C)C)c(C(=O)Nc2ccccc2)c1C
inhibition [1]: 13.2%
inhibition [2]: 50.2% (active)
inhibition [3]: 45.9% (active)
inhibition [4]: -9.75%

CCN(CC)S(=O)(=O)c1ccc(NC(=O)c2ccc(CN3CCOCC3)cc2)cc1
inhibition [1]: 23.9%
inhibition [2]: 57.5% (active)
inhibition [3]: 57.4% (active)
inhibition [4]: 54.4% (active)

CCOc1ccc(CCNC(=O)COC(=O)c2cc(=O)[nH]c3ccccc23)cc1OCC
inhibition [1]: 8.79%
inhibition [2]: 53.2% (active)
inhibition [3]: 53.2% (active)
inhibition [4]: -8.43%

CCOc1ccc(NC(=O)COC(=O)c2ccc3c(c2)OCCO3)cc1
inhibition [1]: 14%
inhibition [2]: 57.6% (active)
inhibition [3]: 51.9% (active)
inhibition [4]: -12.9%

Cc1c(NC(=O)c2ccc([N+](=O)[O-])o2)cccc1-c1nc2ncccc2o1
inhibition [1]: 13.3%
inhibition [2]: 66.2% (active)
inhibition [3]: 58.7% (active)
inhibition [4]: -13.2%

Cc1ccsc1CNc1ncnc2ccc(-c3c(C)noc3C)cc12
inhibition [1]: 54.5% (active)
inhibition [2]: 37.9%
inhibition [3]: 28.7%
inhibition [4]: -142%

COc1cc(-c2cc(-c3ccc(O)cc3)nc(N)c2C#N)ccc1O
inhibition [1]: 36.1% (active)
inhibition [2]: 68.3% (active)
inhibition [3]: 53.9% (active)
inhibition [4]: -133%

CC(=O)c1ccc(NC(=O)CSc2nc3[nH]ncc3c(=O)[nH]2)cc1
inhibition [1]: -0.97%
inhibition [2]: 61.5% (active)
inhibition [3]: 50.8% (active)
inhibition [4]: -6.29%

O=C(Nc1ccc(Cl)cn1)c1ccc([N+](=O)[O-])o1
inhibition [1]: -0.66%
inhibition [2]: 51.5% (active)
inhibition [3]: 55% (active)
inhibition [4]: -20.8%

Cc1ccc(S(=O)(=O)N2CC(O)CC2C(=O)OCC(=O)Nc2ccc([N+](=O)[O-])cc2C(F)(F)F)cc1C (stereo not drawn)
inhibition [1]: 18.7%
inhibition [2]: 60.5% (active)
inhibition [3]: 56% (active)
inhibition [4]: -5.69%

CCCNC(=O)c1sc2c(c1C(=O)Nc1ccccn1)CCCC2
inhibition [1]: -1.58%
inhibition [2]: 47.1% (active)
inhibition [3]: 42.7% (active)
inhibition [4]: 14.3%

COc1ccc(C2=Nn3c(nnc3-c3ccccc3OC)SC2)cc1OCC1CC1
inhibition [1]: 49.1% (active)
inhibition [2]: 60.4% (active)
inhibition [3]: 62.8% (active)
inhibition [4]: 24.6%

O=C1CC(c2cccc([N+](=O)[O-])c2)c2ccc3ccccc3c2N1 (stereo not drawn)
inhibition [1]: 11.8%
inhibition [2]: 40.8%
inhibition [3]: 39.5%
inhibition [4]: 9.31%

CCOc1ccc(NC(=O)CN2CCN(C3c4ccccc4-c4ccccc43)CC2)cc1
inhibition [1]: 9.85%
inhibition [2]: 66.5% (active)
inhibition [3]: 60.1% (active)
inhibition [4]: -0.77%

Cc1ccc(C)c(NC(=O)CSc2nnc(-c3n[nH]c4ccccc34)o2)c1
inhibition [1]: 10.3%
inhibition [2]: 58.9% (active)
inhibition [3]: 50.4% (active)
inhibition [4]: 5.08%

COc1ccc(CCNC(=O)COC(=O)C2CC2C)cc1 (stereo not drawn)
inhibition [1]: 3.36%
inhibition [2]: 47.1% (active)
inhibition [3]: 48.6% (active)
inhibition [4]: 2.63%

CCCCCCCCn1c2c(c(=N)c3ccccc31)CCC2
inhibition [1]: 78.5% (active)
inhibition [2]: 110% (active)
inhibition [3]: 92.8% (active)
inhibition [4]: 92.1% (active)

C#CCN(C[C@@H]1[C@@H](OC(=O)NCc2ccc(OC)c(OC)c2)[C@@H](OC(=O)NCc2ccc(OC)c(OC)c2)CN(C(=O)OC(C)C)N1C(=O)OC(C)C)S(=O)(=O)c1ccc(C)cc1
inhibition [1]: 1.68%
inhibition [2]: 35.2%
inhibition [3]: 30.1%
inhibition [4]: 10.3%

CC1(C)Cc2ccccc2-c2nnnn21
inhibition [1]: 3.18%
inhibition [2]: 14.1%
inhibition [3]: 2.39%
inhibition [4]: -5.72%

COc1cc(CNc2ccc(CNc3ncn[nH]3)cc2)ccc1OCC(=O)NC(C)(C)C
inhibition [1]: -5.1%
inhibition [2]: 14.1%
inhibition [3]: -3.26%
inhibition [4]: 15.7%

COc1cc(-c2nc(C(=O)NCC3CCCO3)cc3c2[nH]c2ccccc23)cc(OC)c1OC (stereo not drawn)
inhibition [1]: 62.5% (active)
inhibition [2]: 49.6% (active)
inhibition [3]: 39.1%
inhibition [4]: 2.55%

CN(C)c1ccc(NC(=O)CSc2nnc(-c3ccco3)c(-c3ccco3)n2)cc1
inhibition [1]: 14.1%
inhibition [2]: 54.9% (active)
inhibition [3]: 47.8% (active)
inhibition [4]: -2.61%

Clc1ccccc1-c1nnc2sc(-c3ccc(Br)o3)nn12
inhibition [1]: 5.07%
inhibition [2]: 43.5% (active)
inhibition [3]: 54.5% (active)
inhibition [4]: -2.86%

Cc1onc(-c2c(F)cccc2Cl)c1C(=O)Nc1cccc2nsnc12
inhibition [1]: 8.33%
inhibition [2]: 52.1% (active)
inhibition [3]: 49.8% (active)
inhibition [4]: 27.2%

O=C(NNc1c(F)c(F)cc(F)c1F)C1CCN(S(=O)(=O)c2ccccc2F)CC1
inhibition [1]: -3.09%
inhibition [2]: 8.61%
inhibition [3]: 22.4%
inhibition [4]: 4.32%

Cc1ccc(NC(=O)CSc2nnc(CCCCCNC(=O)OC(C)(C)C)o2)c(C)c1
inhibition [1]: 12.2%
inhibition [2]: 47.9% (active)
inhibition [3]: 42.7%
inhibition [4]: 4.4%

COc1ccc(CCNC(=O)CSc2nc(O)c(CCC(C)C)c(=O)[nH]2)cc1OC
inhibition [1]: 2.2%
inhibition [2]: 61.7% (active)
inhibition [3]: 50.4% (active)
inhibition [4]: -12.8%

CN1C(=O)NC(c2ccccc2[N+](=O)[O-])C2=C1CC(C)(C)CC2=O (stereo not drawn)
inhibition [1]: 3.55%
inhibition [2]: 19%
inhibition [3]: -6.97%
inhibition [4]: 0.8%

O=C(CSc1nc2[nH]ncc2c(=O)n1-c1ccccc1)c1ccc2c(c1)OCCO2
inhibition [1]: 0.39%
inhibition [2]: 38.2%
inhibition [3]: 32.6%
inhibition [4]: -16.1%

CCS(=O)(=O)N1Cc2cc(C(=O)NCC3CC3)nc(-c3cccc(-c4cccnc4)c3)c2[C@@H]1CCO
inhibition [1]: 8.53%
inhibition [2]: 47.6% (active)
inhibition [3]: 41.8%
inhibition [4]: -27.8%

COc1ccc(CCNC(=O)CSC2=Nc3ccccc3C3=NC(C(C)C)C(=O)N23)cc1OC (stereo not drawn)
inhibition [1]: 21.5%
inhibition [2]: 62.3% (active)
inhibition [3]: 53.1% (active)
inhibition [4]: 0.61%

C=CCNC(=S)N/N=C(\C)c1ccccn1
inhibition [1]: 89.3% (active)
inhibition [2]: 95.5% (active)
inhibition [3]: 88.6% (active)
inhibition [4]: 54.8% (active)

Cc1c(Cl)cccc1NC(=O)CS(=O)(=O)c1ccccc1
inhibition [1]: 13.4%
inhibition [2]: 55.1% (active)
inhibition [3]: 55.5% (active)
inhibition [4]: -1.09%

CCOc1ccc(CCNC(=O)COC(=O)c2nc3nc(C)cc(C)n3n2)cc1OCC
inhibition [1]: 9.65%
inhibition [2]: 48.8% (active)
inhibition [3]: 38.2%
inhibition [4]: -0.98%
